Assay results taken from PubChem BioAssay AID588334 (Broad Institute, 2011).
Out of some 300,000 compounds screened, about 2,300 (0.77%) were called active.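 How the source made its calls: active means mean activation of at least 80% with every replicate also reaching 80%; inconclusive means mean reaches 80% but some replicate falls short; inactive means the rest.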 This excerpt belongs to a sample that is enriched for actives.

Test: activators of MITF-driven TRPM1 promoter reporter, primary screen, cell-based, SK-MEL-5, luciferase, single point (AID 588334);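 further: 0% = neutral control wells and 100% = parthenolide positive control wells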
Conditions: SK-MEL-5 TRPM1-promoter luciferase, 24 h; at 12.5 µM; active compounds read high; % of positive control, neutral wells = 0

activation, inactive:
COc1ccc(-c2csc(-c3cccs3)n2)cc1OC 56.3%
CCN(CC)S(=O)(=O)c1cccc(NC(=O)c2ccc(S(=O)(=O)N3CCCC3)cc2)c1 -10.8%
Cc1ccc(C(=O)NC(=S)Nc2ccccc2C)cc1 51.8%
O=C(NCCC1=CCCCC1)c1ccc(Cl)c([N+](=O)[O-])c1 31.3%
CCCSc1ccc([C@H]2N[C@@](Cc3ccccc3)(C(=O)OC)[C@H]3C(=O)N(C)C(=O)[C@@H]23)cc1 1.47%
COC(=O)c1ccc(CNC(=O)Cn2cc(C)c(=O)[nH]c2=O)cc1 2.68%
CC(C)(C)OC(=O)C[C@@H]1C/C=C\C[C@@H](CC(=O)N(CCO)Cc2ccccc2)C(=O)N[C@H](Cc2ccccc2)COC1=O 8.13%
Oc1ccc(-c2nc3ccccc3nc2-c2ccc(O)cc2O)c(O)c1 -29.5%
O=C(CC1Sc2ccccc2NC1=O)NNc1ccc(Cl)c(Cl)c1 (centres undefined) 9.23%
C=CCOC(=O)N1CCC2CC1c1cc(-c3ccc(OC)cc3)ccc12 (centres undefined) -2.99%
CC(=O)OC1CCC2C3CCC4=C(CC(F)C(=O)C4)C3CCC12C (centres undefined) 0.663%
CNN/C(N=Cc1ccc([N+](=O)[O-])s1)=N\S(=O)(=O)c1cc(C)c(Cl)cc1SCc1ccccc1 -22.7%
O=C(N[C@H]1C/C=C\C(c2cccc(F)c2)N(Cc2ccccc2)C(=O)C1)OCC1c2ccccc2-c2ccccc21 (some centres undefined) 20.8%
C[C@H](O)[C@@H]1C(=O)N2CCc3ccc(N4CCOCC4)cc3[C@@H]2C[C@@H]1N(C)C(=O)C(C)(C)C 3.72%
COCCCNC(=S)NC(=O)c1ccccc1 17.9%
C=CC(COCc1ccccc1)N(CC(=O)OC)S(=O)(=O)c1cc(Br)ccc1OC (centres undefined) -10.3%
Cc1ccccc1CC1(CO)CCCN(C(=O)c2cc(-c3ccccc3)no2)C1 (centres undefined) 6.1%
CCCOC(=O)c1[nH]c2c(c1C)C(=O)CC(c1cccs1)C2 (centres undefined) -44.3%
C=CCC[C@H](Cc1ccc(F)cc1)C(=O)OC[C@@H](NC(=O)[C@@H](CC=C)CC(=O)N[C@H](CO)Cc1ccccc1)C(C)(C)C -0.905%
Cc1ccccc1C(=O)Nc1ccccc1Sc1ccccc1 -5.99%
COc1ccc(CC(=O)NC(C)c2ccc(Cl)c(Cl)c2)cc1S(=O)(=O)N1CCOCC1 (centres undefined) 6.68%
c1ccc(CCc2nc(-c3ccncc3)no2)cc1 57.8%
COc1ccc(CN2CCN(C(=O)c3cc(C4CC4)nn3-c3ccccc3)CC2)cc1F -1.05%
Oc1cccc(/C=N/Nc2ccc(Cl)nn2)c1O -6.43%
Cc1cccc(C)c1NC(=S)N1CCCCCC1 -1.99%
Cc1ccc(-c2nc(-c3ccncc3)no2)c(C)c1 70.8%
Nc1cc2c(cc1Br)-c1ccc(F)cc1C2=O 7.07%
COc1cc(C(=O)OCc2cc(=O)n3ccsc3n2)ccc1OC(C)C 25%
C/C(=N\Nc1ccccc1)c1cccs1 -5.68%
COC(=O)Cc1c(C)c2ccc(OCC(=O)NCc3ccc4c(c3)OCO4)cc2oc1=O -3.93%
Cn1c(N)cc(=O)n(C)c1=S -8.41%
Cc1nc2ccc(NC(=O)C(F)(F)F)cc2o1 -1.51%
COc1ccc(C2NCCCC2c2ccccc2)cc1 (centres undefined) -15.7%
COc1cccc(C=CC(=O)C=CC=Cc2ccccc2)c1 -4.72%
C/C(=N\Nc1ccc(Cl)nn1)c1ccccc1O -45.2%
CN(C(=O)c1cccc(NC(=O)Cc2ccc(NC(=O)C3CCCN(C(=O)C4CC4)C3)cc2)c1)C1CC1 (centres undefined) -7.94%
O=C1C=C(NS(=O)(=O)c2ccccc2)C(=O)c2ccccc21 -65.5%
CN(c1ccc(C(=O)NCCC2=CCCCC2)cc1)S(C)(=O)=O 45.6%
O=C(NCCC(=O)N1O[C@@H]2C=C[C@H]1C2)OCC1c2ccccc2-c2ccccc21 12.3%
O=C(CSc1ccc(-c2ccco2)nn1)Nc1cccc(F)c1 13.2%
CCCCN(C(=O)CSCc1ccc(C)cc1)c1c(N)n(Cc2ccccc2)c(=O)[nH]c1=O 15.5%
Cc1ccc(OCCNC(=O)c2cccc(S(=O)(=O)N3CCN(Cc4ccccc4)CC3)c2)cc1 -0.856%
CCOC(=O)c1ccccc1NC(=O)CSc1nc2c(sc(=S)n2CC)c(=O)[nH]1 1.55%
COc1ccc2nc(N3CCN(C(=O)c4ccc([N+](=O)[O-])o4)CC3)sc2c1 -66.4%

activation, active:
Cc1ccccc1OCC(=O)Nc1ccc2c(c1)ncn2C 152%
Cc1ccc(-c2noc(C3CCCN(C(=O)c4cccc(Cl)c4)C3)n2)o1 (centres undefined) 102%
COc1cccc(/C=N/Nc2ccc(Cl)nn2)c1 93.6%
c1ccc(CSc2nnc(-c3ccco3)n2Cc2ccccc2)cc1 94.3%
Cc1cc(C)c2nc(NC(=O)C3CCCO3)sc2c1 (centres undefined) 81.4%
Cc1nc(NC(=O)c2ccc3c(c2)OCCO3)ccc1Br 122%
CS(=O)(=O)N1CCc2nc(-c3ccccc3)sc2C1 92.1%
Cc1ccc(NC(=O)Nc2ccc3oc(C)nc3c2)cc1 92.6%
c1cnc(Nc2nc(-c3ccc4ccccc4c3)cs2)nc1 103%
Cc1ccc(C(=O)Nc2nnc(-c3cccs3)s2)cc1C 87.8%
